Assay results: PMC7819943, “Rice protein-binding microarrays: a tool to detect cis-acting elements near promoter regions in rice”
Over roughly 35,000 sequences, “fluorescence intensity (a.u.)” has its median near 10,000; the highest 2% begin near 52,000. The full list was thinned out, with the highest values kept by preference.

The sequences below were run against T1, OsWOX13 (Oryza sativa, UniProt Q5QMM3 1-267) (assay: protein-binding microarray (RPBM); PBS, 2% BSA, 51.3 ng/ul salmon testes DNA, 50 uM zinc acetate, 200 nM TF, 25 C, 1 h; high values mean tight binding). Settings: protein: recombinant; tags: N-terminal polyhistidine and DsRed monomer fusion (pET32a); label: CyDye5-dUTP incorporated in the synthesized complementary strand; 3' TTTTT single-stranded linker to array surface; dsDNA, one strand shown.
T1 sequence: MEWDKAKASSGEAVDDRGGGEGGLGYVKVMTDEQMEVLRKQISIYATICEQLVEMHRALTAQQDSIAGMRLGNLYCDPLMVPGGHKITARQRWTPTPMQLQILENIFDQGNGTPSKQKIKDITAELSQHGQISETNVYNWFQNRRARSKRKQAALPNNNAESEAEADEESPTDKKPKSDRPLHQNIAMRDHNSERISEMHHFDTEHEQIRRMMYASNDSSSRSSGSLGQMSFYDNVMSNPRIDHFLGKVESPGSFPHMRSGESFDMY
Procedure, shortened: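 The binding signal is fluorescence intensity per array feature (arbitrary units). Readings came from an Axon 4000B scanner after a washed, 2% BSA-blocked, double-stranded custom Agilent array had been incubated for 1 h at 25 °C with 200 nM protein and 50 µM zinc acetate. The protein was a Ni–NTA-purified transcription factor fused N-terminally to polyhistidine and DsRed, expressed in E. coli BL21-CodonPlus.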
“GAGCATGATTACTTAAATATTAGCTAATTCTTTCTTTAAACGGAGTCACCTAGTGCAG” was tested, and the binding signal was 15500 fluorescence intensity (a.u.). In the case of “GTATGTTATTATATCAATTAGATTTATGCTAGCACTGTCGCGGAGTCACCTAGTGCAG”, the binding signal is reported as 15200 fluorescence intensity (a.u.). In the case of “TTAAATAAATTACTTTTAAATTAATAAAATGTTTGAATATCGGAGTCACCTAGTGCAG”, the binding signal is reported as 5500 fluorescence intensity (a.u.). For “GAGTACAGATGAAATTTGTAGAAATTGGAATGGTCATGTACGGAGTCACCTAGTGCAG”, the binding signal was 3810 fluorescence intensity (a.u.). With “GTAATTAACAGCAATCAGCAAGTGGCCTAATTGCCAACCTCGGAGTCACCTAGTGCAG” the binding signal was 56700 fluorescence intensity (a.u.). “GAATCTTGAAATTGAGCTGATTAATTTTCTTCTTGTTGAGCGGAGTCACCTAGTGCAG” was tested, and the binding signal was 11800 fluorescence intensity (a.u.). “ATGACTGATTTATGACAGCCGTGCATGTGTATTTGTGTACCGGAGTCACCTAGTGCAG” was tested, and the binding signal was 55500 fluorescence intensity (a.u.). “AATCAACTAACTAATCATGGGATTAACCAAAACTAATTCTCGGAGTCACCTAGTGCAG” was tested, and the binding signal was 3800 fluorescence intensity (a.u.). In the case of “GATCGAATTGGTAAATCAAATGTCTCTAAATTCTCTCCATCGGAGTCACCTAGTGCAG”, the binding signal is reported as 4550 fluorescence intensity (a.u.). “GTATATTTAATAATAAATCAACTCGCAATGAGACAAAATGCGGAGTCACCTAGTGCAG” was tested, and the binding signal was 4570 fluorescence intensity (a.u.). With “CTTGCTGGTACCAATTAACATGGGTATGTTTAATTTGCTGCGGAGTCACCTAGTGCAG” the binding signal was 3650 fluorescence intensity (a.u.). For “ATTCCAATTGATTTTAGTTAGTTTTCATACATAGTTAACACGGAGTCACCTAGTGCAG”, the binding signal was 10900 fluorescence intensity (a.u.). For “AGATAGATAGATAGATAGATAGATAGATAGATAGATAGATCGGAGTCACCTAGTGCAG”, the binding signal was 55700 fluorescence intensity (a.u.). In the case of “TTAATTAATAATATGTTAATGATTTTCTCATCTTACCTTACGGAGTCACCTAGTGCAG”, the binding signal is reported as 13400 fluorescence intensity (a.u.). For “ATTGATTTGATTGTATTCATAATCATACAATTATCTTAGCCGGAGTCACCTAGTGCAG”, the binding signal was 65200 fluorescence intensity (a.u.). With “CTTACGTGTAAATTGAAATTACATTGTAATTTACATTTGACGGAGTCACCTAGTGCAG” the binding signal was 34200 fluorescence intensity (a.u.). With “ATAATTAGATTAAAATAGATTTTACCCGTTGCAATGCACGCGGAGTCACCTAGTGCAG” the binding signal was 56200 fluorescence intensity (a.u.). “GATGATGATGAGGAGGATGACCAGGATGGTGGAGACTGGGCGGAGTCACCTAGTGCAG” was tested, and the binding signal was 4950 fluorescence intensity (a.u.). In the case of “TCCTGTAACAGAATTGGAAAACCCAATCTGGCGACGGCTGCGGAGTCACCTAGTGCAG”, the binding signal is reported as 9790 fluorescence intensity (a.u.). For “ATGAAATGATTTGATTGAAATATTATGAAATGATTTGAGACGGAGTCACCTAGTGCAG”, the binding signal was 39500 fluorescence intensity (a.u.). With “AAACCATTAGCGCATAATTTATTGAGTTTTAATTATTTCACGGAGTCACCTAGTGCAG” the binding signal was 6070 fluorescence intensity (a.u.). For “AATTCTAATTGGGGAGCATTTAAAGGCTGGGTTTTAGTGGCGGAGTCACCTAGTGCAG”, the binding signal was 20100 fluorescence intensity (a.u.). For “GGCAAATTGTCAAGGTTAACCGTAAATCTACAGTGCCAATCGGAGTCACCTAGTGCAG”, the binding signal was 15500 fluorescence intensity (a.u.). For “TGCGTGATTGTTGGGATTATTTTATTAATTGATCCAATGGCGGAGTCACCTAGTGCAG”, the binding signal was 57200 fluorescence intensity (a.u.). For “ATTGAGTCAATCCACACTTTATTAGCACATTGGCCCACACCGGAGTCACCTAGTGCAG”, the binding signal was 3510 fluorescence intensity (a.u.). For “CCCACAATTAATTGGGCCTAATGGATCGGTGCCCTTGTGGCGGAGTCACCTAGTGCAG”, the binding signal was 53600 fluorescence intensity (a.u.). “GGTTAATTATGCGAAAGAGAATCTTAATCCCAGGGGCTTTCGGAGTCACCTAGTGCAG” was tested, and the binding signal was 17600 fluorescence intensity (a.u.). In the case of “ACACTAATAGGTCATGTCCATTTCCATCCCATTTCCATTGCGGAGTCACCTAGTGCAG”, the binding signal is reported as 7050 fluorescence intensity (a.u.). In the case of “ATTAACCATAACCTAATTTGGATAAGCCGACATGGATCGGCGGAGTCACCTAGTGCAG”, the binding signal is reported as 8230 fluorescence intensity (a.u.). With “TACTAATTACTACTAACCGTTAAAAGTAGCCGCCGGTTAACGGAGTCACCTAGTGCAG” the binding signal was 17800 fluorescence intensity (a.u.). For “TATTAATTACAGATTGACAAAACACAAGATTTGCCTGTATCGGAGTCACCTAGTGCAG”, the binding signal was 61800 fluorescence intensity (a.u.). With “GCTGATTGATTCATTCTGATCTGAACATATAGACAACCATCGGAGTCACCTAGTGCAG” the binding signal was 54700 fluorescence intensity (a.u.). For “AGGACTAATAGATTTCCAAGATGATCGGGACTGACCGATCCGGAGTCACCTAGTGCAG”, the binding signal was 10600 fluorescence intensity (a.u.). For “CTGATTTGACTGAATGAATGAATTAATTAATGAGATGTATCGGAGTCACCTAGTGCAG”, the binding signal was 61600 fluorescence intensity (a.u.). In the case of “CAGGTAATGGATTGATTGCAGGGTTGGGATTTGACCAGGTCGGAGTCACCTAGTGCAG”, the binding signal is reported as 51800 fluorescence intensity (a.u.). With “CATTATTTCACTTGATTAAATTGCTTTAACTTTTATTTAGCGGAGTCACCTAGTGCAG” the binding signal was 15900 fluorescence intensity (a.u.). With “AAACTGTTTTAATAATAGATAGATAGATAGATAGATAGATCGGAGTCACCTAGTGCAG” the binding signal was 18200 fluorescence intensity (a.u.). In the case of “ATAGATAGATTTCTCCATAAGTAATTACATTGTAGGTAGGCGGAGTCACCTAGTGCAG”, the binding signal is reported as 28500 fluorescence intensity (a.u.). “ATCAATTTTAAAATTAAATTTTAATTTTAAATTTTGAATTCGGAGTCACCTAGTGCAG” was tested, and the binding signal was 26900 fluorescence intensity (a.u.). In the case of “CTTGATTTATTGATTGATTAATAAAACATTTTATTTCCAACGGAGTCACCTAGTGCAG”, the binding signal is reported as 56900 fluorescence intensity (a.u.). In the case of “GAGCAGATGATTAGTGAAGGTGTAACCCCTAACATCGTTACGGAGTCACCTAGTGCAG”, the binding signal is reported as 12900 fluorescence intensity (a.u.). In the case of “TGTATTTAATTAGTTTGACAGAAACAAATTTGCTCAGTTACGGAGTCACCTAGTGCAG”, the binding signal is reported as 37100 fluorescence intensity (a.u.). In the case of “GTGCTCTTTAATTATCACTTTGTGCGCACTTTTCTTTGATCGGAGTCACCTAGTGCAG”, the binding signal is reported as 6410 fluorescence intensity (a.u.). “GGGATTGGTTGAGAAAATAAAACAGATATATAAGTTTATCCGGAGTCACCTAGTGCAG” was tested, and the binding signal was 3160 fluorescence intensity (a.u.). “TTAATTGTTTTATCCTATTAATTGGTAGAAGCGGTATTTTCGGAGTCACCTAGTGCAG” was tested, and the binding signal was 26700 fluorescence intensity (a.u.). For “CCTGATTTCTAAAGAAAGCCGTCCGGTTTTAACTGAGTCTCGGAGTCACCTAGTGCAG”, the binding signal was 10100 fluorescence intensity (a.u.). For “ATCTGATTTGATTTGATTTCGTACACCAGTAGCTTCAACCCGGAGTCACCTAGTGCAG”, the binding signal was 59800 fluorescence intensity (a.u.). “CATCTGGCGATTGCATATTAATTTGCATGGCGAAGCTTCCCGGAGTCACCTAGTGCAG” was tested, and the binding signal was 5830 fluorescence intensity (a.u.). For “TGCCCCAATGATTTTGTACCACAGACCAGCTCAAGTTGCCCGGAGTCACCTAGTGCAG”, the binding signal was 4400 fluorescence intensity (a.u.). With “GACAAATTATGGCATTTTAAAATCCAAAATATGGAAAGGGCGGAGTCACCTAGTGCAG” the binding signal was 14600 fluorescence intensity (a.u.). “CATTTGATTTTCGGTCTGATTTTGTTATTTCACTGGCAATCGGAGTCACCTAGTGCAG” was tested, and the binding signal was 24300 fluorescence intensity (a.u.). For “GTTTAATGATAAATCTAGTAATATTAATTTTACATGATTGCGGAGTCACCTAGTGCAG”, the binding signal was 25600 fluorescence intensity (a.u.). For “ATTAAATCAATAATTAAATATATTTTCATAATAAATTTGTCGGAGTCACCTAGTGCAG”, the binding signal was 23400 fluorescence intensity (a.u.). In the case of “CTTTAGTCTCTGACACTAATTTAGAGTATTAAATATAGACCGGAGTCACCTAGTGCAG”, the binding signal is reported as 3810 fluorescence intensity (a.u.). In the case of “CACATGATTGATATCTCGTCACTGCTCGTAACTTCAGCCTCGGAGTCACCTAGTGCAG”, the binding signal is reported as 62100 fluorescence intensity (a.u.). For “AATTAACGGAGGAAACTCCAATCAGATACGCAGACGGACACGGAGTCACCTAGTGCAG”, the binding signal was 8430 fluorescence intensity (a.u.). In the case of “TACGCCTGATTGGATCCCCACCCCTATCTCCACTGACTGTCGGAGTCACCTAGTGCAG”, the binding signal is reported as 34100 fluorescence intensity (a.u.). “TGAGCTGATTGATCGTCTGAAGGGTGTCTGATTGTCAAGTCGGAGTCACCTAGTGCAG” was tested, and the binding signal was 52800 fluorescence intensity (a.u.). “GCGAACTTAATTGCTGCTAGAATGCTGCTGAAATTGGTGACGGAGTCACCTAGTGCAG” was tested, and the binding signal was 8360 fluorescence intensity (a.u.). In the case of “GATCAATTAATATGGAATTTAAAAGTTCAATTAATATGGACGGAGTCACCTAGTGCAG”, the binding signal is reported as 8910 fluorescence intensity (a.u.). With “TTCAATTGATGTTCTTGCTTGCAAGTTGCAACGAGATTTGCGGAGTCACCTAGTGCAG” the binding signal was 7920 fluorescence intensity (a.u.). In the case of “ACAAAACAAATTACAGATTCCGCCTGCAAATTATGAGACACGGAGTCACCTAGTGCAG”, the binding signal is reported as 6510 fluorescence intensity (a.u.). With “CCAGATTGATGGCTATCATCAGGCCATGCTGTTCTCGTCTCGGAGTCACCTAGTGCAG” the binding signal was 59800 fluorescence intensity (a.u.). With “TAAAATTATCAAAATATTATATTATACACATAAGATTGTACGGAGTCACCTAGTGCAG” the binding signal was 5140 fluorescence intensity (a.u.). In the case of “ACCCCGAGCTGATTATCTCTGAACGTACGATCAAGCCGTCCGGAGTCACCTAGTGCAG”, the binding signal is reported as 6180 fluorescence intensity (a.u.).
